In the supplement of paper PMC10849652:
The full data set covers some 7,900 targets. This sample favours those with a hit. About 0.6% of all pairs of compound and target were hits.

Tests used:
Test in all cases: log2 fold change, soluble protein after heating vs DMSO (PISA); higher = thermal stabilisation; K562 cells, 10 uM, 30 min; active = over 0.2 and 3.5 SD of the protein, either way, in both replicates (recomputed)
bafetinib = compound: Cc1ccc(NC(=O)c2ccc(CN3CC[C@H](N(C)C)C3)c(C(F)(F)F)c2)cc1Nc1nccc(-c2cncnc2)n1 [bafetinib]
Outline: (§1)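 K562 cells at 2×10^6 cells/mL were given 10 μM compound for 30 min. Aliquots then went through 3 min of heating across 48°C-58°C, were pooled, and were extracted in PBS with 0.5% NP-40 at 4°C, and the supernatant after 21,000xg for 90 min was quantified by TMTpro 16plex LC-MS/MS with channel sums equalised. Thermal stability relative to control samples, from duplicates, is given as log2 fold change.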

[1] = compound: Cc1cccc(CC(=O)N2CCc3c2ccc(-c2cn(C)c4ncnc(N)c24)c3F)n1
Outline: as §1

nilotinib = compound: Cc1cn(-c2cc(NC(=O)c3ccc(C)c(Nc4nccc(-c5cccnc5)n4)c3)cc(C(F)(F)F)c2)cn1 [nilotinib]
Outline: as §1

[2] = compound: Cc1nc(Nc2n[nH]c3c2CN(C(=O)N[C@H](CN(C)C)c2ccccc2)C3(C)C)c2sccc2n1
Outline: as §1

dasatinib = compound: Cc1nc(Nc2ncc(C(=O)Nc3c(C)cccc3Cl)s2)cc(N2CCN(CCO)CC2)n1 [dasatinib]
Outline: as §1

[3] = compound: Cc1ncc(-c2ccnc(Nc3ccc(S(C)(=O)=O)cc3)n2)n1C(C)C
Outline: as §1

[4] = compound: Cn1cc(-c2ccc3c(c2)CCN3C(=O)Cc2cccc(C(F)(F)F)c2)c2c(N)ncnc21
Outline: as §1

[5] = compound: Cn1cc(-c2ccc3nnc(C(F)(F)c4ccc5ncccc5c4)n3n2)cn1
Outline: as §1

tipifarnib = compound: Cn1cncc1[C@@](N)(c1ccc(Cl)cc1)c1ccc2c(c1)c(-c1cccc(Cl)c1)cc(=O)n2C [tipifarnib]
Outline: as §1

mubritinib = compound: FC(F)(F)c1ccc(/C=C/c2nc(COc3ccc(CCCCn4ccnn4)cc3)co2)cc1 [mubritinib]
Outline: as §1

Measured: log2 fold change

NUMBL (UniProt Q9Y6R0)
Sequence of UniProt Q9Y6R0 (Q9Y6R0 whole entry, looked up): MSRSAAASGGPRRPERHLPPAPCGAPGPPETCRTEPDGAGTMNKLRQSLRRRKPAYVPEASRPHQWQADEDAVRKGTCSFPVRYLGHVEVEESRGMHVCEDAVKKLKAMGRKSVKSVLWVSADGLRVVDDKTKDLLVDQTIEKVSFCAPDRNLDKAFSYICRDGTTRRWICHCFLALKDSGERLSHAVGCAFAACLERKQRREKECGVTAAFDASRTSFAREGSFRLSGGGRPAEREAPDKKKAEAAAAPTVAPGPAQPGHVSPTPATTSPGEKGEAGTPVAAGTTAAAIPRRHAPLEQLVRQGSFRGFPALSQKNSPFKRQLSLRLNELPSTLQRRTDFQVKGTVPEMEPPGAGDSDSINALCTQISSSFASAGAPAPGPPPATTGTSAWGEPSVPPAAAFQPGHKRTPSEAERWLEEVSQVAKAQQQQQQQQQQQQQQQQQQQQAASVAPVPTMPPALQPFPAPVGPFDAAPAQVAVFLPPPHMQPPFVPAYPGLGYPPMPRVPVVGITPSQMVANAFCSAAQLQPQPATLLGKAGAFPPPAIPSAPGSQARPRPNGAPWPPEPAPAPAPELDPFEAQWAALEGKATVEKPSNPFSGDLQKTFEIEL
inactive: bafetinib -0.002 | [1] 0.113 | nilotinib -0.001 | [2] -0.136 | dasatinib -0.029 | [3] 0.027 | [4] 0.041 | [5] 0.097 | tipifarnib 0.068 | mubritinib 0.28

NR2C2 isoform 2 (UniProt P49116)
inactive: bafetinib -0.093 | [1] 0.027 | nilotinib -0.033 | [2] -0.091 | dasatinib -0.026 | [3] 0.021 | [4] -0.003 | [5] -0.038 | tipifarnib -0.184 | mubritinib 0.026

NDUFAF6 (UniProt Q330K2)
inactive: bafetinib -0.178 | [1] 0.014 | nilotinib 0.01 | [2] -0.096 | dasatinib -0.064 | [3] 0.017 | [4] 0.01 | [5] 0 | tipifarnib -0.11 | mubritinib 0.028

OTULIN (UniProt Q96BN8)
inactive: bafetinib -0.039 | [1] 0.066 | nilotinib -0.091 | [2] -0.124 | dasatinib -0.169 | [3] 0.033 | [4] -0.051 | [5] 0.235 | tipifarnib -0.081 | mubritinib 0.152

MYO19 (UniProt Q96H55)
Sequence of UniProt Q96H55 (Q96H55 whole entry, looked up): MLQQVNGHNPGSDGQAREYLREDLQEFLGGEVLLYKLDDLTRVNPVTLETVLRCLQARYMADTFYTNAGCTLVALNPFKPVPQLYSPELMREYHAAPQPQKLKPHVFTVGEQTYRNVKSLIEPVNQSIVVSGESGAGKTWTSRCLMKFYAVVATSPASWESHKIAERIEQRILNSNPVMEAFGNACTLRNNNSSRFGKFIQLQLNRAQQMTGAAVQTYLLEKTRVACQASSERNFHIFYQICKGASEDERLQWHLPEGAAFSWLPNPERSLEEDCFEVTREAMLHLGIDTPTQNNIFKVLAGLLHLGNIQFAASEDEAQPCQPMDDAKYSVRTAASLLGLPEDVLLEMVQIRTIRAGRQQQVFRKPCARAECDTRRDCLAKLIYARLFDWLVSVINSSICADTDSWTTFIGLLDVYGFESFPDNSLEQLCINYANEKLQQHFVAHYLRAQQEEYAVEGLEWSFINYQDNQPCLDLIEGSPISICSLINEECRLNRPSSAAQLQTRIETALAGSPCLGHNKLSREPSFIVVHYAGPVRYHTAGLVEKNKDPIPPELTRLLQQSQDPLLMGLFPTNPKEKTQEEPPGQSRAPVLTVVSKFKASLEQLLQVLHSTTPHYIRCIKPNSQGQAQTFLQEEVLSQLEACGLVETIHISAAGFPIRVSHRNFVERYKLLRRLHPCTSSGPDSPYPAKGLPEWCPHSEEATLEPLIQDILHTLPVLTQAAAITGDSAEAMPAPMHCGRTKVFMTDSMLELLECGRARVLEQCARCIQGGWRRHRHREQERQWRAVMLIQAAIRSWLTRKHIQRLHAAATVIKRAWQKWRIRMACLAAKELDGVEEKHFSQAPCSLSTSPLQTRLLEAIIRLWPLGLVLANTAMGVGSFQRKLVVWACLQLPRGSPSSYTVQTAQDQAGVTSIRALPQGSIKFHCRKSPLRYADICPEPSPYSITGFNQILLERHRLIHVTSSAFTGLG
inactive: bafetinib 0.007 | [1] -0.068 | nilotinib -0.022 | [2] -0.045 | dasatinib -0.111 | [3] 0.038 | [4] -0.099 | [5] -0.069 | tipifarnib 0.048

NHLRC2 (UniProt Q8NBF2)
inactive: bafetinib -0.141 | [1] 0.002 | nilotinib -0.05 | [2] -0.004 | dasatinib -0.052 | [3] -0.001 | [4] 0.042 | [5] 0.006 | tipifarnib -0.024 | mubritinib 0.058

NECTIN2 (UniProt Q92692)
inactive: bafetinib 0.03 | [1] -0.023 | nilotinib -0.023 | [2] 0.022 | dasatinib -0.017 | [3] 0.055 | [4] 0.096 | [5] 0.009 | tipifarnib 0.008 | mubritinib 0.023

NOP58 (UniProt Q9Y2X3)
Sequence of UniProt Q9Y2X3 (Q9Y2X3 whole entry, looked up): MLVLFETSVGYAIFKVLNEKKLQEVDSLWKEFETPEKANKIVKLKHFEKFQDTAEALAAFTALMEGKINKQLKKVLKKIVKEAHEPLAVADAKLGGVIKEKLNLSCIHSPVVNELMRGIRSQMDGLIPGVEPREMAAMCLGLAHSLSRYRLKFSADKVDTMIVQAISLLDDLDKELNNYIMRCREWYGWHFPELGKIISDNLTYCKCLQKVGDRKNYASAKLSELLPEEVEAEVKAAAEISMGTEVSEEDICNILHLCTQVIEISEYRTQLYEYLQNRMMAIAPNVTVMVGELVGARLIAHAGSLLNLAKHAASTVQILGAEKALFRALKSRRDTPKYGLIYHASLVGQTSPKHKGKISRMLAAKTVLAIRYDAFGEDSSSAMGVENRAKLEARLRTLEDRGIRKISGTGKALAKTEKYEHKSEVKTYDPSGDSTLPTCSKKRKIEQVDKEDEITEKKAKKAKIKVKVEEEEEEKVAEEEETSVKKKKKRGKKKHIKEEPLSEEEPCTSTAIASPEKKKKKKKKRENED
inactive: bafetinib 0.146 | [1] -0.154 | nilotinib 0.03 | [2] -0.194 | dasatinib 0.266 | [3] -0.142 | [4] -0.194 | [5] -0.093 | tipifarnib 0.067 | mubritinib -0.071

MSH6 (UniProt P52701)
inactive: bafetinib -0.019 | [1] 0.101 | nilotinib -0.116 | [2] -0.179 | dasatinib -0.325 | [3] -0.1 | [4] 0.139 | [5] 0.167 | tipifarnib -0.174 | mubritinib 0

MRPS5 (UniProt P82675)
inactive: bafetinib 0.153 | [1] 0.159 | nilotinib -0.287 | [2] 0.118 | dasatinib -0.073 | [3] 0.067 | [4] 0.039 | [5] 0.087 | tipifarnib -0.13 | mubritinib 0.22

MUL1 (UniProt Q969V5)
Sequence of UniProt Q969V5 (Q969V5 whole entry, looked up): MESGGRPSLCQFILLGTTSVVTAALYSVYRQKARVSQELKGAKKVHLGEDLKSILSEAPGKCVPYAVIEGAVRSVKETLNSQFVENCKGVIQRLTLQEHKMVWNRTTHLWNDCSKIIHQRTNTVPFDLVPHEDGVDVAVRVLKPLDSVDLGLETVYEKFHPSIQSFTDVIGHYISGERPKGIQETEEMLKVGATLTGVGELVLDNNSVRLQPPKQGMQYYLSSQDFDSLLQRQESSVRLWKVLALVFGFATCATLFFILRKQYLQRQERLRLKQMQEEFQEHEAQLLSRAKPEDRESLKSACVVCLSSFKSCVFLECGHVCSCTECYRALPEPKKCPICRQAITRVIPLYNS
inactive: bafetinib -0.018 | [1] 0.042 | nilotinib 0.004 | [2] 0.044 | dasatinib 0.011 | [3] -0.059 | [4] 0.036 | [5] 0.016 | tipifarnib -0.037 | mubritinib -0.023

NMU (UniProt P48645)
Sequence of UniProt P48645 (P48645 whole entry, looked up): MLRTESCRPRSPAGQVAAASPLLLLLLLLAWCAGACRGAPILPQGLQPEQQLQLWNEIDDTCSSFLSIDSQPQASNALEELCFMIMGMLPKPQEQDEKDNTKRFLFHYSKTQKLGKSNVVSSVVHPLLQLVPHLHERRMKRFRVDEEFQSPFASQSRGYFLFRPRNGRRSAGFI
inactive: bafetinib -0.01 | [1] 0.152 | nilotinib 0.011 | [2] -0.022 | dasatinib 0.16 | [3] -0.012 | [4] -0.394 | [5] -0.11 | tipifarnib 0.276

MYH11 isoform 2 (UniProt P35749)
Sequence of UniProt P35749 (P35749 whole entry, looked up): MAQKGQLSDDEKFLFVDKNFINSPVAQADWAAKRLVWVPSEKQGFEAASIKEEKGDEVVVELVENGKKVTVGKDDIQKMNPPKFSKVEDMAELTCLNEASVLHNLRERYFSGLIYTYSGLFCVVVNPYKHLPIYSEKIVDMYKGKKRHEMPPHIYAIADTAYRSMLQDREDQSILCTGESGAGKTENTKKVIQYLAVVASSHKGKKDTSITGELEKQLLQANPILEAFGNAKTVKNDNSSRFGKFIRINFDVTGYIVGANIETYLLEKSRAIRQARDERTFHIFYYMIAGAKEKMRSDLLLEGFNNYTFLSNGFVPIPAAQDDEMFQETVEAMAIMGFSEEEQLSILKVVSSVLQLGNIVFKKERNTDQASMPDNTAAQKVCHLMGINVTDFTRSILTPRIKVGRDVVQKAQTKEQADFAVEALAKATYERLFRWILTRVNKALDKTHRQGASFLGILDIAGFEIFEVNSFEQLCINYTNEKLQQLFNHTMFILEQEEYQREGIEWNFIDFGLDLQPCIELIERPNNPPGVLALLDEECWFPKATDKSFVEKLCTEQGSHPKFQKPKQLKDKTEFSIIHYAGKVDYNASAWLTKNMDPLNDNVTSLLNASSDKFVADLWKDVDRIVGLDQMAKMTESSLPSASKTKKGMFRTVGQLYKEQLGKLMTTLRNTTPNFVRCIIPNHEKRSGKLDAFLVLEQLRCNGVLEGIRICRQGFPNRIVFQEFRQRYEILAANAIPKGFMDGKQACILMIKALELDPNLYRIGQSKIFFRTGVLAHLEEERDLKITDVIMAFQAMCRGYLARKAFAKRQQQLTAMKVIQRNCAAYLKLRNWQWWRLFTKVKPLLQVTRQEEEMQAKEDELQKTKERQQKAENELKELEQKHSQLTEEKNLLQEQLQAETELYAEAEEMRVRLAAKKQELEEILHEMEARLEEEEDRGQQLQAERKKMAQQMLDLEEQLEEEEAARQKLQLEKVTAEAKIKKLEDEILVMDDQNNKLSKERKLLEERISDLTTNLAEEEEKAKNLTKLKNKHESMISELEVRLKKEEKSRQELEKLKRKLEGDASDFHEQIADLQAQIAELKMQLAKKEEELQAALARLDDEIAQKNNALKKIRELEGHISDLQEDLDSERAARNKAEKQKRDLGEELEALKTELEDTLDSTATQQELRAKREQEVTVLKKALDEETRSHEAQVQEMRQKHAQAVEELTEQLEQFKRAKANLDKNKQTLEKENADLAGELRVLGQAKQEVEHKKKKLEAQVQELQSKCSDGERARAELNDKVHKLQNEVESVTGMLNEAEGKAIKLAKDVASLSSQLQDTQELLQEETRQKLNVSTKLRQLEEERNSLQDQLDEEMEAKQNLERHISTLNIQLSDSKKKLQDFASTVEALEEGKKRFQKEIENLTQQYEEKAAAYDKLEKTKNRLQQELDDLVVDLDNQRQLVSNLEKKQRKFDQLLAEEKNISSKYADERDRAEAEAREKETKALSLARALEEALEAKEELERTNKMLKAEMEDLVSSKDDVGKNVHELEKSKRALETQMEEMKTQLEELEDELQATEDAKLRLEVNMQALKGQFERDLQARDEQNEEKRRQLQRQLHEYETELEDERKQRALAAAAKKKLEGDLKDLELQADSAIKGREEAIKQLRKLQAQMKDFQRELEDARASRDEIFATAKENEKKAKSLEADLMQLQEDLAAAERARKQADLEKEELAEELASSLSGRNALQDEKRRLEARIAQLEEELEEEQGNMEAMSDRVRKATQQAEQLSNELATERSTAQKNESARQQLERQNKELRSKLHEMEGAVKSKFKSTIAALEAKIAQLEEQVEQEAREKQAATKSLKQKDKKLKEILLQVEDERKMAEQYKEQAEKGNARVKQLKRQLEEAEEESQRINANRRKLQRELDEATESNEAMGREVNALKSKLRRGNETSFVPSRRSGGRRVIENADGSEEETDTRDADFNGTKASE
inactive: bafetinib -0.055 | [1] -0.016 | nilotinib 0.05 | [2] 0.014 | dasatinib -0.027 | [3] -0.025 | [4] 0.039 | [5] -0.001 | tipifarnib 0.005 | mubritinib 0.007

NFATC2 (UniProt Q13469)
inactive: bafetinib 0.006 | [1] 0.066 | nilotinib -0.135 | [2] -0.341 | dasatinib -0.213 | [4] -0.025 | [5] -0.075 | tipifarnib -0.029 | mubritinib -0.124
active: [3] -0.445

MTHFS (UniProt P49914)
Sequence of UniProt P49914 (P49914 whole entry, looked up): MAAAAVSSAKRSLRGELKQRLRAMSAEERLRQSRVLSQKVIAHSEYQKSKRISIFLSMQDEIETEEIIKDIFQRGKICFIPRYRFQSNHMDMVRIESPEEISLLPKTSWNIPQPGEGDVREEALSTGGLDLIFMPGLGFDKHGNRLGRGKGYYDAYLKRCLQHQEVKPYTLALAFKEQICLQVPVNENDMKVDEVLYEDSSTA
inactive: bafetinib 0.074 | [1] 0.014 | nilotinib 0.154 | [2] 0.045 | dasatinib -0.094 | [3] 0.003 | [4] 0.032 | [5] -0.008 | tipifarnib 0.001 | mubritinib 0.045

NOB1 (UniProt Q9ULX3)
inactive: bafetinib 0.014 | [1] 0.093 | nilotinib -0.044 | [2] -0.005 | dasatinib -0.054 | [3] -0.045 | [4] -0.003 | [5] 0.059 | tipifarnib -0.106 | mubritinib -0.043

MTHFD1, A0A384N5Y3
inactive: bafetinib 0.099 | [1] -0.055 | nilotinib 0.239 | [2] -0.099 | dasatinib -0.153 | [3] -0.031 | [4] 0.087 | [5] -0.008 | tipifarnib -0.146 | mubritinib 0.107

NDUFA6 (UniProt P56556)
Sequence of UniProt P56556 (P56556 whole entry, looked up): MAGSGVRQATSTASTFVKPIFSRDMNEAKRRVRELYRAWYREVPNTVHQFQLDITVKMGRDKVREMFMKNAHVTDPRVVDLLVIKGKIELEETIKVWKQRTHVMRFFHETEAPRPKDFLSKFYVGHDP
inactive: bafetinib 0.128 | [1] 0.301 | nilotinib -0.151 | [2] 0.021 | dasatinib -0.088 | [3] 0.027 | [4] 0.089 | [5] 0.081 | tipifarnib -0.173 | mubritinib 0.184

MRPL46 (UniProt Q9H2W6)
inactive: bafetinib 0.06 | [1] 0.014 | nilotinib -0.03 | [2] -0.002 | dasatinib -0.006 | [3] -0.016 | [4] -0.019 | [5] 0.06 | tipifarnib 0.095 | mubritinib -0.003

MSH2 (UniProt P43246)
inactive: bafetinib 0 | [1] 0.04 | nilotinib -0.003 | [2] -0.103 | dasatinib -0.038 | [3] 0.034 | [4] 0.024 | [5] 0.035 | tipifarnib -0.063 | mubritinib 0.156

MTFR1L (UniProt Q9H019)
inactive: bafetinib -0.1 | [1] 0.305 | nilotinib 0.014 | [2] -0.32 | dasatinib -0.167 | [3] -0.038 | [4] 0.07 | [5] 0.001 | tipifarnib -0.062

NFYC (UniProt Q13952)
inactive: bafetinib -0.017 | [1] -0.041 | nilotinib -0.024 | [2] -0.021 | dasatinib 0.032 | [3] -0.008 | [4] 0.014 | [5] 0.048 | tipifarnib 0.038 | mubritinib 0.066

NA, A0A2R8Y3M9
inactive: bafetinib -0.605 | [1] 0.19 | nilotinib 0.035 | [2] -0.091 | dasatinib -0.013 | [3] 0.31 | [4] 0.503 | [5] -0.117 | tipifarnib 0.08

NUDT1 (UniProt P36639)
inactive: bafetinib 0.129 | [1] 0.052 | nilotinib -0.087 | [2] 0.271 | dasatinib -0.127 | [3] 0.301 | [4] 0.194 | [5] 0.06 | tipifarnib -0.069 | mubritinib 0.137

MYLK (UniProt Q15746)
inactive: [1] -0.063 | [2] 0.147 | [3] 0.136 | [4] -0.107 | [5] -0.128 | tipifarnib 0.047 | mubritinib 0
active: bafetinib 0.827 | nilotinib 0.856 | dasatinib 0.65

NUP85 (UniProt Q9BW27)
inactive: bafetinib -0.088 | [1] 0.02 | nilotinib -0.027 | [2] -0.115 | dasatinib -0.068 | [3] -0.013 | [4] -0.009 | [5] -0.002 | tipifarnib -0.031 | mubritinib 0.026

MRPS25 (UniProt P82663)
inactive: bafetinib 0.125 | [1] 0.158 | nilotinib -0.144 | [2] -0.043 | dasatinib -0.105 | [3] 0.044 | [4] 0.037 | [5] 0 | tipifarnib -0.077 | mubritinib 0.069

NDUFA7 (UniProt M0R0N0)
inactive: bafetinib -0.052

OXSR1 (UniProt O95747)
inactive: bafetinib -0.014 | [1] -0.012 | nilotinib -0.083 | [2] -0.029 | dasatinib -0.179 | [3] 0.031 | [4] 0.038 | [5] 0.005 | tipifarnib -0.117 | mubritinib -0.05

MRPS24 (UniProt Q96EL2)
inactive: bafetinib 0.283 | [1] 0.183 | nilotinib -0.195 | [2] 0.057 | dasatinib -0.024 | [3] 0.028 | [4] -0.141 | [5] 0.008 | tipifarnib -0.035 | mubritinib 0.186

MORC3 (UniProt Q14149)
inactive: bafetinib -0.014 | [1] 0.009 | nilotinib -0.173 | [2] 0.09 | dasatinib -0.154 | [3] 0.105 | [4] 0.011 | [5] -0.026 | tipifarnib 0.006 | mubritinib -0.212
